High-throughput results from PubChem.
The list is not random: actives were taken first. Their share in the collection is about 6%.
D1 PAM: potentiators of human D1 dopamine receptor; P21728; 360,000 compounds, 0.036% hits; potentiation, % at 10 µM; HEK293 TREx D1 cells, calcium flux, dopamine EC20 potentiation; in the data active = potentiation above about 30%; also: 0% is about no effect
Target sequence (P21728 whole entry, looked up): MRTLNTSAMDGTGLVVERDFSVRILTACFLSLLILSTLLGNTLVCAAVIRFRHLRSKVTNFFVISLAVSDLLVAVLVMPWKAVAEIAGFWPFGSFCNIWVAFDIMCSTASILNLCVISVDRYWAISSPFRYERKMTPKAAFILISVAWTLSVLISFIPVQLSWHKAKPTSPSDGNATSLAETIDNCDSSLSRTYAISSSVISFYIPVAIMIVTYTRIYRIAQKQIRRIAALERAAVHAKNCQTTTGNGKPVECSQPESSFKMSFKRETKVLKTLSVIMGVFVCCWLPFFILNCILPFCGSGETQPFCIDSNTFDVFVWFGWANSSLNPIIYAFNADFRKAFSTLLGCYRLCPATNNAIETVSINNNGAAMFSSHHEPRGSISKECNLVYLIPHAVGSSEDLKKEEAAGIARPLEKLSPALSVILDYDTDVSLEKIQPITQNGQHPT
D1 antag: human D1 dopamine receptor antagonism | P21728 | 360,000 compounds, 3.2% hits | activity change, negative = inhibition, % at 10 µM | HEK293 TREx D1 cells, calcium flux, dopamine EC80; active compounds read low; in the data active = activity change below about -30%; also: % is scaled to controls: 0 for no effect and ±100 for the full control effect
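Inducible Hek293 Trex D1 cells (tetracycline, overnight, 30 C). Calcium dye 30–90 min RT. Antagonist mode: EC80 dopamine added after 180 s compound read.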
DRD3 agonist: activates the human D3 dopamine receptor | D3R DiscoveRx beta-arrestin cells, luminescence, 90 min | max activation, % | 410,000 compounds, 0.58% hits | AID 652048; in the data active = max activation above about 30%; also: 0% is about no effect
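Cells at 1500/well, incubated overnight, then treated with pinned compounds (dopamine as control) for 90 min at 37 degrees C. DiscoveRx reagent added for 30 - 60 minutes at room temperature; luminescence read.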
D1 ag: activates the human D1 dopamine receptor; HEK293 T-REx D1 cells, calcium flux, agonist mode; activation, % at 2 µM; 360,000 compounds, 1% hits; AID 504660; in the data active = activation above about 30%; also: 0% is about no effect
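Tetracycline-induced HEK293 TREx D1 cells, force-coupled to calcium signalling, were dye-loaded with a no-wash calcium kit. Compound was pin-added after a 10 s baseline. Fluorescence was read kinetically at 1 cycle/s for 180 s, with calcium rises flagged as agonism.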
DRD3 antagonist: blocks the human D3 dopamine receptor; P35462; D3R cells, DiscoveRx beta-arrestin luminescence, antagonist mode; active compounds read low; max response, negative = inhibition, %; 360,000 compounds, 2.5% hits; AID 652054; in the data active = max response below about -50%; inconclusive = no clear call, values can overlap the other calls; also: % is scaled to controls: 0 for no effect and ±100 for the full control effect
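Cells plated overnight at 1500 cells/well, then exposed to library compounds with dopamine controls for 90 minutes at 37 degrees C. DiscoveRx reagent added for 30–60 minutes at room temperature; luminescence read, quantitative HTS format.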
An asterisk follows results filed as active; ? = inconclusive; . = not tested or not shown.

SMILES	D1 PAM	D1 antag	DRD3 agonist	D1 ag	DRD3 antagonist
CCCc1cc(=O)n2[nH]c(NC(=O)c3ccccc3Cl)nc2n1	2	3	-22	0	.
C=C(C)c1cc2c(s1)c1cnn(Cc3ccccc3F)c(=O)c1n2C	18	32	.	10	.
CCN(C(=O)COC(=O)c1ccccc1SCC(=O)NC1CCCCCCC1)C1CCS(=O)(=O)C1 (configuration not stated)	-1	13	3	0	11
Cc1cccc(-n2ncc3c(NCc4ccccc4)ncnc32)c1	-8	-89*	1	3	17
COc1ccccc1OCCSc1nc(N)cc(N)n1	-9	-84*	0	0	5
C(=C\c1ccccc1)/CN1CCN(C(c2ccnc3ccccc23)c2nnnn2C2CCCCC2)CC1 (configuration not stated)	.	.	-16	.	?
CCc1nonc1NC(=O)c1oc2cc(Br)ccc2c1C	0	0	0	3	0
Cc1ccc(OCC(=O)NNC(=S)NC(=O)C(C)(C)C)c(Br)c1	-1	-2	2	82*	-3
CCC1(CC)C(C#N)C(=O)NC(=O)C1C#N (configuration not stated)	.	.	0	.	?
Cc1ccccc1NC(=O)/C=C/c1ccc([N+](=O)[O-])s1	-4	-15	-9	9	-51*
Cc1cc(Br)ccc1NC(=O)C(Cc1ccccc1)NS(=O)(=O)c1ccc(Br)s1 (configuration not stated)	-2	3	0	4	.
CCOC(=O)N1CCN(C(=O)c2c[nH]c3ccc(S(=O)(=O)N(C)c4ccc(OCC)cc4)cc3c2=O)CC1	-19	-89*	-2	2	15
CCO/C=N/c1c(C#N)c(CC#N)nn1-c1ccccc1	-6	-33*	20	3	29
COc1ccc2c(c1)c1c(c(=O)n(-c3ccccc3C)c(=O)n1CC(=O)NCc1ccc(C)cc1)n2C	-1	-4	-15	-1	.
CCCNC(=O)OC[C@H]1O[C@H](CCO/N=C/C[C@@H]2C=C[C@H](OC(C)=O)[C@@H](COC(C)=O)O2)C=C[C@@H]1Oc1ccc(OC)cc1	-5	-30*	.	4	.
Cc1cc(C)c(C#N)c(N2CCN(Cc3ccccc3)CC2)n1	-8	-14	-60	3	-93*
C=C1C(=O)C23CCC4C(C)(C(=O)OC)CCCC4(C)C2CCC1(O)C3 (configuration not stated)	.	.	-29	.	-106*
CCCN1CCN(c2nnc(-n3cccc3C(=O)Nc3ccccc3C(F)(F)F)s2)CC1	2	2	-6	1	.
COc1ccc2c(C)c(Cl)c(=O)oc2c1	2	6	2	2	9
COC(=O)[C@]12CCCCC=C1N(Cc1ccccc1)C(=O)[C@H](CC(=O)NCc1ccccc1)C2	.	.	-1	.	-13
COc1cccc(N2CC(NS(=O)(=O)c3cccnc3)CC2=O)c1 (configuration not stated)	3	-8	-15	5	-10
CCCC(CCC)C(N)=O	.	.	58*	.	.
CCN(C(=O)CN1c2ccccc2CC1C)c1c(N)n(Cc2ccccc2)c(=O)[nH]c1=O (configuration not stated)	46*	-1	0	2	3
Cc1ccccc1Nc1c(-c2ccc(N3CCOCC3)cc2)nc2ccc(Cl)cn12	-1	7	-21	2	.
CCCN1C(=O)/C(=C\C=C2/Sc3ccccc3N2CCO)SC1=S	-5	2	0	30*	8
CCOc1ccc(CCNC(=O)CCc2c(C)nc3c4c(C)cc(C)nc4nn3c2C)cc1	-3	-36*	-7	-1	.
COCCCn1c(SCC(=O)NCc2ccccc2)nc2c(sc3ccccc32)c1=O	-3	-39*	-8	6	.
CCN1CCN(C(=O)c2cc(S(=O)(=O)Nc3ccc(S(C)(=O)=O)cc3)ccc2Cl)CC1	-5	-47*	4	1	10
CC(C)c1ccc(S(=O)(=O)c2nnn3c2nc(N2CCCC2)c2sccc23)cc1	0	-5	2	0	.
COc1ccc(C(=O)N2CCCC(N3CCN(c4ccccc4F)CC3)C2)c(OC)n1 (configuration not stated)	2	-16	38*	6	-20
